An excerpt weighted towards active compounds, which were near 3.7% of everything screened.
DRD3 antagonist = qHTS of D3 Dopamine Receptor Antagonist: qHTS | D(3) dopamine receptor (Homo sapiens), P35462 | D3R cells, DiscoveRx beta-arrestin luminescence, antagonist mode; active compounds read low | max response, negative = inhibition, % | actives 2.5% (n = 360,000) | AID 652054, 2013; in the data active means max response below about -50%; inconclusive means no clear call, values can overlap the other calls; further: on the % scale 0 is the no-effect control and ±100 the full control effect
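Cells plated overnight at 1500 cells/well, then exposed to library compounds with dopamine controls for 90 minutes at 37 degrees C. DiscoveRx reagent added for 30–60 minutes at room temperature; luminescence read, quantitative HTS format.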
B2AR arrestin = qHTS assay of beta-arrestin-biased ligands of beta2-adrenergic receptor; Beta-2 adrenergic receptor (Homo sapiens), P07550; beta-arrestin recruitment to beta2AR, cell-based reporter; Potency, µM (top dose mostly 46.1 µM), for the others: at the highest dose activation, most hits filed as activators; actives 0.02% (n = 330,000); AID 492947, 2010;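 further: potency means the concentration at half of the fitted maximal effect; 0% = DMSO controls and full agonism = EC100 isoproterenol or metaproterenol; nearly all actives have a fitted effect of over 65% in size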
BRCA1 expr up = qHTS Assay to Identify Small Molecule Activators of BRCA1 Expression. Potency, µM (titrated, usually from 46.1 µM), for inactives: at the highest dose activation, hits mostly activators. MCF7-BRCA1-FFLuc reporter, luminescence, 48 h; response scale: scaled: vehicle 0%, 10 µM genistein 100%. actives 1.1% (n = 380,000); further: potency means the concentration at half of the fitted maximal effect; nearly all actives have a fitted effect of over 80% in size
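Activators of BRCA1 expression were detected as increased firefly luciferase luminescence in engineered MCF7 cells after 48 h compound incubation. Signals were scaled to genistein 10 microM as full activation.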
D3 ag = qHTS of D3 Dopamine Receptor Agonist: qHTS; D(3) dopamine receptor (Homo sapiens), P35462; D3R DiscoveRx beta-arrestin cells, luminescence, 90 min; max activation, %; actives 0.58% (n = 410,000); AID 652048, 2013; in the data active means max activation above about 30%; further: 0% is about no effect
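Agonist-mode cell screen: cells plated at 1500/well and incubated overnight at 37 °C, then exposed to library compounds for 90 min at 37 °C. Detection reagent was added for 30–60 min at room temperature, and luminescence was read.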
PTHR1 agonist = qHTS for PTHR1 Agonists: Primary Screen; Parathyroid hormone/parathyroid hormone-related peptide receptor (Homo sapiens), Q03431; HEK293 GP2 PTHR1 cells, GloSensor cAMP luminescence, 1 h; Potency, µM (highest dose often 115 µM), for the others: at the top dose activation, actives largely listed as activators; actives 0.075% (n = 410,000); AID 743266, 2014; further: potency means the concentration at half of the fitted maximal effect; nearly all actives have a fitted effect of over 55% in size
Target sequence (Q03431 whole entry, looked up): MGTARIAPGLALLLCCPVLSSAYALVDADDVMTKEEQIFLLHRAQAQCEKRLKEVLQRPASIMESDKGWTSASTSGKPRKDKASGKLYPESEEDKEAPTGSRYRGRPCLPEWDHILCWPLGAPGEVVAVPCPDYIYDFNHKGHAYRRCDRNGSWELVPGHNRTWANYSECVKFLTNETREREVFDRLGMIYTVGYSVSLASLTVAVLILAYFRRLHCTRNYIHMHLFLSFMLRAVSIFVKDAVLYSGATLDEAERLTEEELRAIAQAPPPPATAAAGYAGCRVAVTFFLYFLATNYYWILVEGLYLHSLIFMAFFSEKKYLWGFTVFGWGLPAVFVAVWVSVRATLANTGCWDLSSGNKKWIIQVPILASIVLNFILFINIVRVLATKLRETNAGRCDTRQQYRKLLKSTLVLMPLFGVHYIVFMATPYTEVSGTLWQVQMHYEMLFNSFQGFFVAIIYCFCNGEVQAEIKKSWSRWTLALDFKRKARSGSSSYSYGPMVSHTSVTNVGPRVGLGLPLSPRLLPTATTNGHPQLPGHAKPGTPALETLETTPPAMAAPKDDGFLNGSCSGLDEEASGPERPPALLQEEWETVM
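HEK-293-derived GP2 cells expressing PTHR1 and a GloSensor cAMP reporter, 3,000/well, plated overnight, given luciferin plus IBMX (each 0.5 mM as added) for 1 h at 37 °C, then compound for 1 h at 37 °C. Luminescence was read after 15 min at room temperature.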
RGS4 inhibitor = Inhibitors of Regulator of G Protein Signaling (RGS) 4: qHTS. Regulator of G-protein signaling 4 (Homo sapiens), P49798. Transcreener GDP fluorescence polarization, RGS4-accelerated GTP hydrolysis. Potency, µM (titrated, usually from 114 µM), without a hit: top-dose activity change, negative = inhibition, actives largely listed as inhibitors. actives 0.039% (n = 390,000); further: potency means the concentration at half of the fitted maximal effect; on the % scale 0 is the no-effect control and ±100 the full control effect; nearly all actives have a fitted effect of over 75% in size
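MLSMR compounds (23 nl, pin-transferred) preincubated 10 min at room temperature with a 500nM (2x) first reagent, then RGS4 at 900nM (2x) plus Transcreener GDP mix added; fluorescence polarization (620/688 nm) read before and after 90 min at 30 °C.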
An asterisk follows results filed as active; i = inactive; u = inconclusive; x = not tested or not shown; [ ] = dose if it differs, or a comment. Unless noted, the call rests on the fitted dose curve; in most records, active means well fitted curve in the direction sought with a large enough effect; inconclusive means small, poorly fitted or top-dose-only effect, or another doubt; inactive means no such curve, though single readings can be large; an effect the other way counts as inactive or inconclusive.

SMILES | DRD3 antagonist | B2AR arrestin | BRCA1 expr up | D3 ag | PTHR1 agonist | RGS4 inhibitor
Cc1cn(CC(=O)NCCNc2ccc([N+](=O)[O-])cn2)c(=O)[nH]c1=O | 11 | x | 20% | 0 | 16% | 3%
Cc1cccc(C(=O)OC(C)C(=O)N2CCN(Cc3ccccc3)CC2)c1 (stereo not drawn) | 24 | 0% | -14% | -9 | -2% | -13%
Cc1nc(-c2ccc(S(=O)(=O)Nc3ccc(Cl)c(C(F)(F)F)c3)cc2)co1 | x | x | 5% | -5 | -29% | 11%
CC(C(=O)Nc1cc(Cl)cc(Cl)c1)N1CCCC1 (stereo not drawn) | -110* | 0% | -10% | -16 | i | 15%
Cn1c(-c2cccc(Br)c2)cnc1NCc1cccnc1 | -60* | 0% | -26% | -11 | i | -34%
Cc1ccc(NC(=O)C2CCN(C(=O)c3sc4nc[nH]c(=O)c4c3C)CC2)cc1F | x | x | x | -16 | 18% | 8%
Cc1cccc2sc(N(Cc3cccnc3)C(=O)C3CCCCC3)nc12 | x | x | x | -20 | i | -11%
O=C(NN=C1CCCC1)C1COc2ccccc2O1 (stereo not drawn) | -7 | 0% | 0% | 43* | 8% | 6%
CCN1CCN(c2ccc(NC(=O)COc3ccc(Cl)cc3C)cc2)CC1 | -52* | 0% | -1% | -23 | -52% | 5%
CC(C)Oc1cc(F)ccc1-c1cc(C(=O)NC2CCCCC2)[nH]n1 | u | x | -5% | -15 | -5% | x
Nc1c(C(=O)N2CCCC2)sc2nc3c(cc12)CCCCCC3 | -19 | 0% | 4.5µM* | 2 | -20% | -12%
Cc1ccc2oc(C(=O)Nc3ccc(S(=O)(=O)N(C)c4ccccc4)cc3)cc(=O)c2c1 | x | x | x | -19 | -12% | 0%
COc1cccc2cc(-c3cn4ccc(C)cc4n3)c(=O)oc12 | -9 | x | 7.1µM* | -18 | -23%[57.5 µM] | -32%
O=C(Cn1nc(-c2ccccc2)ccc1=O)NCCN1CCN(c2cccc(Cl)c2)CC1 | -60* | -1% | -25% | -31 | i | -8%
O=C(CCNc1n[nH]c(=O)[nH]c1=O)N/N=C/c1ccc(C(F)(F)F)cc1 | 3 | 0% | 16% | 17 | -21% | 13%
CCc1cc(=O)oc2cc(C)cc(OC(C)C(=O)NC3CCN(Cc4ccccc4)CC3)c12 (stereo not drawn) | -14 | 0% | -7% | -15 | i | -9%
COc1ccc(Nc2nc3ccccc3n3nnnc23)cc1 | -90* | 0% | -53% | 0 | -34% | 17%
OCC[C@@H]1C[C@H](O)[C@@H](O)[C@]2(CCCCO2)O1 | 17 | x | -9% | -1 | -18% | 8%
OCCC1CN(Cc2cc3c(cc2Cl)OCO3)CCN1C1CCCC1 (stereo not drawn) | -53* | -1% | -25% | -14 | i | 16%
CCNC(=S)Nc1ccc2c(c1)oc1ccccc12 | 2 | x | 4.5µM* | 0 | -12% | 5%
Cc1ccc2c(c1)N(C(=O)CCC(=O)NC1CCC(C)CC1)CCO2 (stereo not drawn) | -96* | 0% | 59% | -12 | i | 0%
COc1ccc(N2CCN(S(=O)(=O)c3ccc4c(c3)C(C(C)C)C(=O)N4)CC2)cc1 (stereo not drawn) | x | x | x | -2 | -23% | 5%
CCOC(=O)N1CCN(CC(=O)Nc2c(C(=O)OC)[nH]c3cccc(Cl)c23)CC1 | u | 0% | 8% | 40* | i | 53%

Screening results deposited in PubChem BioAssay by National Center for Advancing Translational Sciences (NCATS).
